In PubChem BioAssay:
For some assays here: Measured potencies and affinities stand elsewhere. Active and inactive are the calls of the source. Unless noted, the rule behind the calls is not given here.

What was measured:
[1] = antimalarial activity against Dd2 strain (AID 2302;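 active = growth inhibition above 50% at the single 2 µM test dose, taken to imply half-maximal potency below 2 µM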;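 note: 0% = DMSO untreated growth and 100% = chloroquine plus artemisinin killed control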); conditions: P. falciparum Dd2 in RBCs, LDH growth readout, 72 h; at 2 µM; active compounds read high
[2] = human hepatoma cell viability loss – ATP luminescence, cytotoxicity control for P. falciparum antimalarial project, primary screen (AID 2303;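 active = inhibition above 50%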;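 note: 0% = DMSO wells and 100% = digitonin-killed cells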); conditions: HepG2 viability, 24-48 h, at 10 µM, active compounds read high
[3] = molecular target: L-lactate dehydrogenase (Plasmodium falciparum (isolate CDC / Honduras)) (UniProt Q27743); assay: PfLDH activity inhibition – cell lysate, 3D7 strain, counter-screen for P. falciparum growth inhibition project (AID 2304);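 note: 0% = vehicle and 100% = reference inhibitor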; conditions: P. falciparum 3D7 crude extract, LDH APAD/NBT absorbance; at 2 µM; active compounds read high
Sequence of L-lactate dehydrogenase (Plasmodium falciparum (isolate CDC / Honduras)) (Q27743 whole entry, looked up): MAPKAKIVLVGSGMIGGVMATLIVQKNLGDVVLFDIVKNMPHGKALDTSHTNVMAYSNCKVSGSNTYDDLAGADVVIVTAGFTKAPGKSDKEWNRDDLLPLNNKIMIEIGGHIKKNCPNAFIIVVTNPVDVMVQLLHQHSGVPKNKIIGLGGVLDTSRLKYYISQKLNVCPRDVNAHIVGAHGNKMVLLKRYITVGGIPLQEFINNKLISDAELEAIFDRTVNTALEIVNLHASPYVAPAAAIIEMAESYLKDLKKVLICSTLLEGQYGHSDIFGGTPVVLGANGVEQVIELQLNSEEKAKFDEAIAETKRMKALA

[4] = inhibition of 3D7 malaria parasite growth – strain 3D7 (AID 2306);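 note: 0% = DMSO wells and 100% = chloroquine plus artemisinin control wells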; conditions: P. falciparum 3D7 erythrocytic growth, LDH absorbance, 72 h; at 2 µM; active compounds read high
[5] = molecular target: Calcium-dependent protein kinase 1 (Plasmodium falciparum (isolate 3D7)) (UniProt P62344); assay: PfCDPK1 kinase inhibitors, biochemical, TCAMS library (AID 1159585; cut-off not given, nearly all actives have IC50 up to about 0.98 µM;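 note: inhibitors leave more ATP so luminescence rises with inhibition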); conditions: recombinant PfCDPK1, Kinase-Glo ATP depletion luminescence
Sequence of Calcium-dependent protein kinase 1 (Plasmodium falciparum (isolate 3D7)) (P62344 whole entry, looked up): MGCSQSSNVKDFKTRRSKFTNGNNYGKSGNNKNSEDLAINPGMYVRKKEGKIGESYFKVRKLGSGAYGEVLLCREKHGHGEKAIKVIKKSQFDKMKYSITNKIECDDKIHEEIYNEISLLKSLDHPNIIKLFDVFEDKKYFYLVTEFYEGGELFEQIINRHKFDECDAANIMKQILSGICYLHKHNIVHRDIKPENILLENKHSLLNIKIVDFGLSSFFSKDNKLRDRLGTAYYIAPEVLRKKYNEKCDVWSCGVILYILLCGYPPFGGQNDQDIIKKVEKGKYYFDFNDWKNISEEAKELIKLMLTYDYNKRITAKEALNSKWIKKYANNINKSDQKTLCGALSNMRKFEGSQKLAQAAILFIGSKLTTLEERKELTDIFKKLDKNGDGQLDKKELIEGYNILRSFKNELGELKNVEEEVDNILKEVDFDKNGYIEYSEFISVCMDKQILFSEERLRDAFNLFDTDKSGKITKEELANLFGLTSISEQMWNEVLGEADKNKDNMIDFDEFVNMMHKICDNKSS

[6] = molecular target: Plasmodium falciparum protein kinase 6 (PK6, PF3D7_1337100) (UniProt Q8IDW1); assay: PfPK6 kinase inhibitors, biochemical, TCAMS library (AID 1159586); conditions: recombinant PfPK6, Kinase-Glo ATP depletion luminescence
Sequence of Plasmodium falciparum protein kinase 6 (PK6, PF3D7_1337100) (Q8IDW1 1-305): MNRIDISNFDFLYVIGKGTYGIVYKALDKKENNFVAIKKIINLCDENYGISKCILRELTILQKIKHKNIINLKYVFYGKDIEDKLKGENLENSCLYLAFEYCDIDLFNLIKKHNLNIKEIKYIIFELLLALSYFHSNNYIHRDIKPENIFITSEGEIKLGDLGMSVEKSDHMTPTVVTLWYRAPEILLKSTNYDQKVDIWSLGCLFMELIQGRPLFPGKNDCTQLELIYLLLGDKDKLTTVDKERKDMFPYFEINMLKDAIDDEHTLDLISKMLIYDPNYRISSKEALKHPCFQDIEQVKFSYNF

[7] = molecular target: Protein kinase 7 (PK7), Plasmodium falciparum 3D7 (PF3D7_0213400) (UniProt Q7YTF7); assay: inhibition of Plasmodium PK7 catalytic activity – biochemical, TCAMS antimalarial set, Kinase-Glo luminescence (AID 1159587); conditions: recombinant PfPK7, Kinase-Glo ATP depletion luminescence
Sequence of Protein kinase 7 (PK7), Plasmodium falciparum 3D7 (PF3D7_0213400) (Q7YTF7 1-343): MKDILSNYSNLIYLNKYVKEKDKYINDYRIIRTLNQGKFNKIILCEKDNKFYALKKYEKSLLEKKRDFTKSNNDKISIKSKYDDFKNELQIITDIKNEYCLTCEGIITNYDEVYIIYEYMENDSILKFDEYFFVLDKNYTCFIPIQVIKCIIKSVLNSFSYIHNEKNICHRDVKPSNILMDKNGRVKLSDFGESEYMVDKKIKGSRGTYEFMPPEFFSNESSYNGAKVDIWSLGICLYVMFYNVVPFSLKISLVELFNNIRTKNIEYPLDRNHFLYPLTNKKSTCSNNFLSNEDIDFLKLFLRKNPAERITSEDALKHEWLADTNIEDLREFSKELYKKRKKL

[8] = molecular target: Calcium-dependent protein kinase 4 (Plasmodium falciparum (isolate 3D7)) (UniProt Q8IBS5); assay: PfCDPK4 kinase inhibitors, biochemical, TCAMS library (AID 1159588; cut-off not given, nearly all actives have IC50 up to about 0.91 µM); conditions: recombinant PfCDPK4, Kinase-Glo ATP depletion luminescence
Sequence of Calcium-dependent protein kinase 4 (Plasmodium falciparum (isolate 3D7)) (Q8IBS5 whole entry, looked up): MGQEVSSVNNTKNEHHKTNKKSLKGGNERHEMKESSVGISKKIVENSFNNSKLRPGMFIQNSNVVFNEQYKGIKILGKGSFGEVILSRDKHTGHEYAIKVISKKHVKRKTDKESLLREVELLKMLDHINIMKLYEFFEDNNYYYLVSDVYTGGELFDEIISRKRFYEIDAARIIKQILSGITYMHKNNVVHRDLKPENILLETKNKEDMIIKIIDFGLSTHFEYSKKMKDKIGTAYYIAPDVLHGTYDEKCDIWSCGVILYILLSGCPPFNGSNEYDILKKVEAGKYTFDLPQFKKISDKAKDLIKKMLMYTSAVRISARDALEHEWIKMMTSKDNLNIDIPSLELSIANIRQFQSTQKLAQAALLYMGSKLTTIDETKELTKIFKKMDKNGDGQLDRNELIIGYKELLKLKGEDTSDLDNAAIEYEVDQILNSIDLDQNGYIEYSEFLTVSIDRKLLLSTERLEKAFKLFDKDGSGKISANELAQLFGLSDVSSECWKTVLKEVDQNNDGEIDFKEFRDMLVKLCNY

COc1ccc2nccc([C@@H](O)CN3CCC(CO)(NCc4cc5ccccc5o4)CC3)c2c1
inactive: growth inhibition [1] 7% | inhibition [2] 12% | inhibition [3] -1% | outcome [5] | outcome [6] | outcome [7] | outcome [8]
active: growth inhibition [4] 85%

NC(=NCCCCCCCCN=C(N)Nc1ccc(Cl)cc1)Nc1ccc(Cl)cc1
inactive: inhibition [2] 10% | inhibition [3] -5% | outcome [5] | outcome [6] | outcome [7] | outcome [8]
active: growth inhibition [1] 89% | growth inhibition [4] 93%

Cc1cc(N2CCCCC2)nc2ccc(NC(=O)c3cc(=O)c4ccccc4o3)cc12
active: growth inhibition [4] 98%
inactive: growth inhibition [1] 19% | inhibition [2] 15% | inhibition [3] -7% | outcome [5] | outcome [6] | outcome [7] | outcome [8]

CC(C)(C)c1ccc(NC(=O)Nc2ccc(Cn3ncc(N4CCCNCC4)c(Cl)c3=O)cc2)cc1
inactive: growth inhibition [1] 33% | inhibition [2] -4% | inhibition [3] -7% | outcome [5] | outcome [6] | outcome [7] | outcome [8]
active: growth inhibition [4] 95%

CC[C@H](C)CNC(=O)c1cncc(-c2ccc(CN3CCC(N4CCCC4)CC3)cc2)c1
inactive: inhibition [2] -8% | inhibition [3] 3% | outcome [5] | outcome [6] | outcome [7] | outcome [8]
active: growth inhibition [1] 100% | growth inhibition [4] 101%

COc1ccc(NC(=O)[C@H](CC(C)C)Nc2cc(C)nc(NCCc3ccc(F)cc3)n2)cc1
inactive: inhibition [2] 1% | inhibition [3] -3% | outcome [5] | outcome [6] | outcome [7] | outcome [8]
active: growth inhibition [1] 79% | growth inhibition [4] 100%

Nc1ccc(Oc2ccc(Cc3cnc(N)nc3N)cc2)cc1
active: growth inhibition [4] 86%
inactive: growth inhibition [1] 5% | inhibition [2] 10% | inhibition [3] -3% | outcome [5] | outcome [6] | outcome [7] | outcome [8]

Cc1ccn2cc(-c3ccc(NC(=O)c4ccc(Br)o4)cc3)nc2c1
active: inhibition [2] 100% | growth inhibition [4] 98%
inactive: growth inhibition [1] 41% | inhibition [3] -3% | outcome [5] | outcome [6] | outcome [7] | outcome [8]

Cc1cc(NN=Cc2ccccc2)c2cc(F)ccc2n1
inactive: inhibition [2] 11% | inhibition [3] -1% | outcome [5] | outcome [6] | outcome [7] | outcome [8]
active: growth inhibition [1] 94% | growth inhibition [4] 101%

N#Cc1c(-c2ccccc2)cn2c1[nH]c(=O)c1ccccc12
active: growth inhibition [1] 95% | growth inhibition [4] 92%
inactive: inhibition [2] -1% | inhibition [3] 1% | outcome [5] | outcome [6] | outcome [7] | outcome [8]

FC(F)(F)COc1ccc(CNCCCCCCNCc2ccc(OCC(F)(F)F)c3ccccc23)c2ccccc12
active: growth inhibition [1] 93% | inhibition [2] 99% | growth inhibition [4] 102%
inactive: inhibition [3] 3% | outcome [5] | outcome [6] | outcome [7] | outcome [8]

Cc1nc(N)nc(N)c1-c1cc(Cl)c(N)c(Cl)c1
active: inhibition [2] 62% | growth inhibition [4] 94%
inactive: growth inhibition [1] 2% | inhibition [3] 6% | outcome [5] | outcome [6] | outcome [7] | outcome [8]

CN(C)CCCN1CCN(Cc2ccc(-c3ccc(-c4nc5ccccc5[nH]4)s3)cc2)CC1
inactive: inhibition [2] 19% | inhibition [3] 4% | outcome [5] | outcome [6] | outcome [7] | outcome [8]
active: growth inhibition [1] 100% | growth inhibition [4] 102%

CN1CCN(CCCN(Cc2cccc(-c3cccc(CNC4CCCC4)c3)c2)C(=O)CCC2CCCC2)CC1
inactive: inhibition [2] 35% | inhibition [3] -3% | outcome [5] | outcome [6] | outcome [7] | outcome [8]
active: growth inhibition [1] 96% | growth inhibition [4] 100%

COc1ccc(S(=O)(=O)N2CCC3(CC2)OCC(=O)NC3c2ccc(Cl)c(Cl)c2)cc1 (stereo not given)
inactive: growth inhibition [1] 44% | inhibition [2] -4% | inhibition [3] -2% | outcome [5] | outcome [6] | outcome [7] | outcome [8]
active: growth inhibition [4] 91%

COC(=O)c1cccc(CNCc2cccc(-c3ccc(-c4nc5ccccc5[nH]4)cc3)c2)c1
active: growth inhibition [1] 51% | growth inhibition [4] 99%
inactive: inhibition [2] -3% | inhibition [3] 4% | outcome [5] | outcome [6] | outcome [7] | outcome [8]

CNc1c2c(nc3ccc(NC(=O)CCCCCCc4ccccc4)cc13)CCCC2
active: growth inhibition [1] 82% | growth inhibition [4] 100%
inactive: inhibition [2] 0% | inhibition [3] 0% | outcome [5] | outcome [6] | outcome [7] | outcome [8]

Cc1cccc(Nc2nccc(Nc3cccc(C(=O)NCCN4CCOCC4)c3)n2)c1
active: growth inhibition [4] 91%
inactive: growth inhibition [1] 11% | inhibition [2] 10% | inhibition [3] -2% | outcome [5] | outcome [6] | outcome [7] | outcome [8]

O=C(c1ccc(F)c(F)c1)N1CCOC(CCN2CCC(c3ccccc3)CC2)(c2ccc(Cl)c(Cl)c2)C1 (stereo not given)
active: growth inhibition [1] 75% | inhibition [2] 51% | growth inhibition [4] 89%
inactive: inhibition [3] 2% | outcome [5] | outcome [6] | outcome [7] | outcome [8]

CN1CCC(N(Cc2ccc(-c3ccc(C(F)(F)F)cc3)nc2)C(=O)Cn2c(CCc3cccc(F)c3F)cc(=O)c3ccccc32)CC1
inactive: inhibition [3] 3% | outcome [5] | outcome [6] | outcome [7] | outcome [8]
active: growth inhibition [1] 85% | inhibition [2] 60% | growth inhibition [4] 91%

CCCCCN1CCCC1CNS(=O)(=O)c1ccc(C(=O)Nc2ccc(C(F)(F)F)cc2)cc1 (stereo not given)
inactive: growth inhibition [1] -3% | inhibition [2] 19% | inhibition [3] -2% | outcome [5] | outcome [6] | outcome [7] | outcome [8]
active: growth inhibition [4] 87%

COC(=O)c1cc(C(O)CNC(C)CCc2cccc(F)c2)ccc1O (stereo not given)
inactive: inhibition [2] 38% | inhibition [3] -2% | outcome [5] | outcome [6] | outcome [7] | outcome [8]
active: growth inhibition [1] 77% | growth inhibition [4] 94%

CC(=O)N1CCN(c2ccc(NC(=O)c3oc(-c4ccccc4)nc3C(F)(F)F)cn2)CC1
active: growth inhibition [1] 93% | growth inhibition [4] 92%
inactive: inhibition [2] -6% | inhibition [3] -2% | outcome [5] | outcome [6] | outcome [7] | outcome [8]

CCOC(=O)c1ccc(NC(=O)NNC(=O)c2ccc(CCN3CCC(c4nc(COCC(F)(F)F)c(-c5ccc(F)cc5)o4)CC3)cc2)cc1
inactive: inhibition [2] 10% | inhibition [3] 0% | outcome [5] | outcome [6] | outcome [7] | outcome [8]
active: growth inhibition [1] 67% | growth inhibition [4] 103%

CC(C)CNCc1cccc(-c2cccc(CNc3ccc4ncccc4c3)c2)c1
inactive: growth inhibition [1] 28% | inhibition [2] 23% | inhibition [3] 6% | outcome [5] | outcome [6] | outcome [7] | outcome [8]
active: growth inhibition [4] 92%

Cc1cc(-c2cnc(N)c(-c3ccc(N4CCN(C)CC4)cc3)c2)cc(C)c1O
inactive: inhibition [2] 3% | inhibition [3] -5% | outcome [5] | outcome [6] | outcome [7] | outcome [8]
active: growth inhibition [1] 99% | growth inhibition [4] 101%

CN(C)CCN(Cc1ccccc1)c1ccc([N+](=O)[O-])cc1C(F)(F)F
active: growth inhibition [1] 89% | growth inhibition [4] 96%
inactive: inhibition [2] 40% | inhibition [3] -8% | outcome [5] | outcome [6] | outcome [7] | outcome [8]

CN(C)Cc1ccc(-c2cccc(NC(=O)c3ccc(Cl)cc3)c2)cc1
inactive: growth inhibition [1] 13% | inhibition [2] 24% | inhibition [3] 3% | outcome [5] | outcome [6] | outcome [7] | outcome [8]
active: growth inhibition [4] 94%

CS(=O)(=O)CCNCc1cccc(-c2ccc3c(Nc4ccc(Oc5ccccc5)cc4)ccnc3c2)c1
inactive: inhibition [2] 18% | inhibition [3] 6% | outcome [5] | outcome [6] | outcome [7] | outcome [8]
active: growth inhibition [1] 96% | growth inhibition [4] 101%

CCCCCc1cnc2nc(N)nc(N)c2c1C
active: inhibition [2] 64% | growth inhibition [4] 96%
inactive: growth inhibition [1] 23% | inhibition [3] -3% | outcome [5] | outcome [6] | outcome [7] | outcome [8]

COCCNCc1cccc(-c2ccc3c(Nc4ccc(F)cc4Cl)ccnc3c2)c1
inactive: inhibition [2] 8% | inhibition [3] 3% | outcome [5] | outcome [6] | outcome [7] | outcome [8]
active: growth inhibition [1] 100% | growth inhibition [4] 103%

CC(=O)N(C)/N=C/[C@H](CCc1ccccc1)NC(=O)[C@H](CC(C)C)NC(=O)c1cccc(OCCN2CCOCC2)c1
active: growth inhibition [1] 65% | growth inhibition [4] 89%
inactive: inhibition [2] 5% | inhibition [3] 5% | outcome [5] | outcome [6] | outcome [7] | outcome [8]

CN1CCN(S(=O)(=O)c2ccc3nccc(Nc4ccc(Oc5ccccc5)cc4)c3c2)CC1
inactive: inhibition [2] -9% | inhibition [3] -3% | outcome [5] | outcome [6] | outcome [7] | outcome [8]
active: growth inhibition [1] 91% | growth inhibition [4] 98%

CC(C)CNCc1ccc(-c2cccc(CNc3ccc4ncccc4c3)c2)cc1
active: growth inhibition [4] 96%
inactive: growth inhibition [1] 31% | inhibition [2] 29% | inhibition [3] -2% | outcome [5] | outcome [6] | outcome [7] | outcome [8]

O=C(NC1CCN(Cc2cccc(C(F)(F)F)c2)CC1)c1ccc(-c2cccc(Cl)c2)s1
active: growth inhibition [4] 89%
inactive: growth inhibition [1] 33% | inhibition [2] 26% | inhibition [3] -1% | outcome [5] | outcome [6] | outcome [7] | outcome [8]

COc1ccc2c(c1)CC1CN(CCCCNC(=O)c3ccc(NC(=O)c4cc(Cl)cc(Cl)c4)cc3)CCN1C2 (stereo not given)
active: growth inhibition [1] 57% | growth inhibition [4] 101%
inactive: inhibition [2] 7% | inhibition [3] 1% | outcome [5] | outcome [6] | outcome [7] | outcome [8]

COc1ccccc1NC(=O)OC(COc1ccc(N)cc1)CN1CC=C(c2ccccc2)CC1 (stereo not given)
inactive: inhibition [2] 16% | inhibition [3] 3% | outcome [5] | outcome [6] | outcome [7] | outcome [8]
active: growth inhibition [1] 81% | growth inhibition [4] 90%

COc1ccc(CC2(c3ccc(F)cc3)N=C(N)N(CCCc3ccc4c(c3)OCO4)C2=O)cc1 (stereo not given)
inactive: inhibition [3] 3% | outcome [5] | outcome [6] | outcome [7] | outcome [8]
active: growth inhibition [1] 97% | inhibition [2] 60% | growth inhibition [4] 98%

O=C1C([N+](=O)[O-])=C(O)c2cccc(F)c21
active: growth inhibition [4] 95%
inactive: growth inhibition [1] 13% | inhibition [2] 9% | inhibition [3] 0% | outcome [5] | outcome [6] | outcome [7] | outcome [8]

CC(=O)c1ccc(NC(=O)C2c3ccccc3C(=O)N(CC(C)C)C2c2cccs2)cc1 (stereo not given)
active: growth inhibition [1] 51% | growth inhibition [4] 99%
inactive: inhibition [2] 13% | inhibition [3] -1% | outcome [5] | outcome [6] | outcome [7] | outcome [8]
